Consider 62 compounds from PubChem BioAssay AID2314 (National Center for Advancing Translational Sciences (NCATS), 2010).

Each structure is given as a SMILES string. Hit rate of the full screen: of about 300,000 compounds, about 37,000 (12%) were called active. Cut-off read from the data, not from the text of the source: active = max response mostly above about 13% (no sharp cut-off); inactive = mostly below about 14%. Shown is part of a subset that was picked to be rich in actives.

This assay is described as follows: Cycloheximide Counterscreen for Small Molecule Inhibitors of Shiga Toxin. Note: read at 38.3 µM for the half of the compounds with a filed dose; 0% is about no effect. Conditions: cell reporter, cycloheximide protein synthesis inhibition counterscreen; hits give high values.
`CC(C)c1ccc(C(=O)OC2CCOC2=O)cc1` (configuration not stated): the max response is 6.8% (inactive).

As to `CN(C(=O)COC(=O)CNC(=O)C12CC3CC(CC(C3)C1)C2)c1ccccc1`, the max response is 1.16% (inactive).

As to `Cc1cc(C(=O)NCCCc2ccccc2)no1`, the max response was 13.1% (active).

As for `CCCOC1CCCN(C(=O)c2cc(COc3cncc(Cl)c3)on2)C1` (configuration not stated), the max response was 40.2% (active).

Turning to `CC1CCCN(C(=O)c2ccc3c(c2)C(=O)N(CCC2=CCCCC2)C3=O)C1` (configuration not stated), the max response is 2.05% (inactive).

In the case of `O=C(NCc1ccccc1Cl)C1CCCN1S(=O)(=O)c1ccc(F)cc1` (configuration not stated), the max response was -3.67% (inactive).

Regarding `COC(=O)C(C)C1Sc2ccccc2NC1=O` (configuration not stated), the max response is -1.04% (inactive).

As for `COc1cccc(CNC(=O)c2n[nH]c3ccccc23)c1`, the max response was 27.4% (inactive).

For `NC(=O)Cn1c(=O)oc2ccccc21`, the max response was -2.47% (inactive).

As to `Cc1csc(NC(=S)Nc2cccc(Cl)c2)n1`, the max response is 41.1% (active).

Consider `COC(=O)C1=CN(c2ccc(F)c(F)c2)C=C(C(=O)OC)C1c1ccc([N+](=O)[O-])cc1`, for which the max response was 4.1% (inactive).

For `CC(C)(C)c1cnnn1-c1ccc([N+](=O)[O-])cc1`, the max response is 6.21% (inactive).

`COc1ccccc1CNC(=O)C1CCN(C(=O)[C@@H]2Cc3ccccc3CN2)CC1`: the max response was 2.06% (inactive).

Take `CCn1nccc1C(=O)Nc1ccc(S(=O)(=O)NC23CC4CC(CC(C4)C2)C3)cc1`: the max response is 9.31% (inactive).

Take `CN(C(=O)C1CCN(c2ncnc3c2nc2n3CCCCC2)CC1)C1CCCCC1`: the max response was -1.8% (inactive).

Regarding `CCn1c(=N)n(CC(=O)c2cccc(OC)c2)c2ccccc21`, the max response was 35.3% (active).

In the case of `CC(NC(=O)c1ccco1)c1ccc2c(c1)OCO2` (configuration not stated), the max response is -2.24% (inactive).

Take `Cc1ccc(Cc2nc(-c3cccc(C)c3)no2)cc1`: the max response is 31.8% (active).

Consider `O=Cc1c(NCCCN2CCCC2=O)c2ccccc2[nH]c1=O`, for which the max response is -2.01% (inactive).

Turning to `C[C@H](C(=O)CC(=O)OC(C)(C)C)[C@H](O)c1ccc(C(F)(F)F)cc1`, the max response is 1.49% (inactive).

For `Cc1c(C=O)c2ccccc2n1CCOc1ccccc1`, the max response is 11.4% (inactive).

Turning to `CCC(CC)c1nnc(NC(=O)C2CCN(C(=O)c3ccco3)CC2)s1`, the max response is -2.36% (inactive).

Take `O=C(Nc1ccccc1C(=O)O)c1ccc(N2C(=O)C3CC=CCC3C2=O)cc1` (configuration not stated): the max response is -5.5% (inactive).

Consider `CC(C)C(=O)N1c2ccccc2NC2=C(C(=O)CCC2)C1c1ccc(N(C)C)cc1` (configuration not stated), for which the max response is 21.8% (active).

In the case of `CCC(C)(C)NC(=O)CN(C(=O)CCC(=O)Nc1nccs1)c1ccc2c(c1)OCO2`, the max response is -3.66% (inactive).

`COc1cccc(NC(=O)c2cc(S(=O)(=O)N3CCc4ccccc43)cn2C)c1`: the max response is -2.59% (inactive).

Regarding `O=C(NCCNc1ccccc1[N+](=O)[O-])c1ccccc1F`, the max response was 46.4% (active).

In the case of `CCC(=O)Nc1ccc(-c2ccc(N3CCCCC3)nn2)cc1`, the max response was 42.9% (active).

For `C=CCn1c(C23CC4CC(CC(C4)C2)C3)n[nH]c1=S`, the max response is -2.9% (inactive).

For the compound `Cc1ccc(OCCCC(=O)Nc2ccc(S(=O)(=O)Nc3cc(C)nc(C)n3)cc2)cc1`, the max response was -2.32% (inactive).

As for `CCNC(=S)Nc1cccc(Cl)c1C`, the max response is -2.36% (inactive).

As for `Cc1nc(NC(=O)C2CCCCC2)sc1C`, the max response is 40.1% (active).

Consider `CCOC(=O)c1c(NC(=O)CSc2nccc(=O)[nH]2)sc(C)c1C`, for which the max response is -2.23% (inactive).

With `CC1CN(S(=O)(=O)c2ccccc2)C(C)CN1S(=O)(=O)c1ccccc1` (configuration not stated), the max response is -3.63% (inactive).

Consider `COc1ccc(C(C(O)C(=O)c2c[nH]c3ccccc23)N2CCN(c3ccccc3)CC2)cc1` (configuration not stated), for which the max response was 11.6% (active).

As for `O=C(NCc1cn2ccsc2n1)Nc1ccc(Cl)cc1`, the max response is 1.41% (inactive).

For the compound `COc1cccc(-n2cc3c(c2-c2ccccc2)c(=O)n(C)c(=O)n3C)c1`, the max response was 57.2% (active).

Take `COC(=O)c1ccc(NC(=O)c2cc3c(CO)cnc(C)c3oc2=Nc2cccc(C(N)=O)c2)cc1`: the max response was -3.69% (inactive).

Take `CCCCn1ccnc1C(=O)c1cccc(S(=O)(=O)N2c3ccccc3CC2C)c1` (configuration not stated): the max response is -2.53% (inactive).

As to `Cc1ccc(NC(=O)C2CC(c3ccc(F)cc3)=NO2)cc1` (configuration not stated), the max response was 4.66% (inactive).

On to `CCOC(=O)C1=C(C)NC(=O)N(C(C)=O)C1c1ccc(Cl)cc1` (configuration not stated), for which the max response was -4.1% (inactive).

Turning to `O=C(NCCCN1CCOCC1)c1cc(-c2cccc(O)c2)on1`, the max response was 2.22% (inactive).

On to `COc1ccc(CN(C)Cc2nc3cc(OC)c(OC)cc3c(=O)[nH]2)c(OC)c1`, for which the max response is -2.17% (inactive).

As to `FC(F)(F)C1CCCN(c2nsc3ccccc23)C1` (configuration not stated), the max response was -4.78% (inactive).

Consider `Cn1c(=O)c([N+](=O)[O-])c(Oc2ccccc2)c2ccccc21`, for which the max response is -2.35% (inactive).

`COc1ccc(C(=O)NNS(=O)(=O)c2ccc(C)cc2)cc1`: the max response was -1.39% (inactive).

`O=C(CSc1nnc2ccc(-c3ccncc3)nn12)N1CCCCC1`: the max response is -4.64% (inactive).

In the case of `O=C(NCc1ccco1)c1ccc(Cn2c(=O)c3sccc3n(Cc3ccc(F)cc3)c2=O)cc1`, the max response is 0.924% (inactive).

Regarding `COC(=O)[C@@H]1CC[C@H](C)[C@@H](c2ccc(C)cc2)N1C(=O)c1ccc(/C=N/O[C@H](C)c2cn([C@@H]3COC[C@H]3O)nn2)cc1`, the max response was -2.13% (inactive).

For the compound `COc1ccc(C=Nc2cccc3ncccc23)cc1`, the max response is 5.61% (inactive).

As for `O=C1Nc2cc(Cl)c(Cl)cc2N(O)N1c1cc(Cl)cc(Cl)c1`, the max response was -2.32% (inactive).

Consider `CCOc1ccc(S(=O)(=O)N2CCCC(C(=O)N3CCC(C(N)=O)CC3)C2)cc1Cl` (configuration not stated), for which the max response is 23.5% (active).

In the case of `O=C(C[C@H]1C(=O)N(c2ccc(F)c(F)c2)C[C@@H]1Cc1ccccc1)Nc1ccccc1`, the max response is 2.14% (inactive).

Take `CN(C)Cc1c(O)ccc2c(=O)c(-c3ccccc3Cl)coc12`: the max response is 1.67% (inactive).

`CN1CCN(c2ncc3c(n2)CC(c2ccccc2F)CC3=O)CC1` (configuration not stated): the max response was -2.88% (inactive).

Turning to `Cc1cc(C)cc(NC(=O)C2CCN(c3nc(C)cc(C)n3)CC2)c1`, the max response was -2.08% (inactive).

Consider `COC(=O)C1=C(C)N(c2ccc(Br)cc2)C(=O)/C1=C\c1ccco1`, for which the max response is 19.6% (inactive).

Regarding `CN(CCOc1ccccc1)Cc1nc2cc(Cl)ccc2c(=O)[nH]1`, the max response was 2.21% (inactive).

In the case of `CN(C)C(=S)Nc1ccc(Br)cc1Cl`, the max response is -1.09% (inactive).

With `COCCNC(=O)c1ccccc1NS(=O)(=O)c1ccc(C)c([N+](=O)[O-])c1`, the max response was -2.35% (inactive).

On to `O=C(CSc1nc2ccc([N+](=O)[O-])cc2[nH]1)c1ccc(Cl)cc1`, for which the max response was 3.9% (inactive).

Take `O=C(NC1CCCC1)C(c1ccco1)N(C(=O)c1ccco1)c1ccc(F)cc1` (configuration not stated): the max response is -3.92% (inactive).
